We go through 36 compounds from PubChem BioAssay (Tox21).

A number with no mark means an inactive call. Results filed as inconclusive are left out. The source made the active and inactive calls. Calls follow the shape of the full dose curve.
% is scaled to controls: 0 for no effect and ±100 for the full control effect; potency is read from the fitted curve at half-maximal effect.

The nature of the first experiment: qHTS assay to identify small molecule agonists of the sonic hedgehog signaling (Shh) pathway (AID 1259368). Also: nearly all actives have a fitted effect of over 15% in size.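 As to activity change: NIH/3T3-derived 3T3Gli1-Luc cells carrying a stable Gli1-driven firefly luciferase reporter.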 Particulars: NIH/3T3 Gli1-Luc reporter, luciferase, 24 h; series mostly up to 92.4 µM; activity change: at the top concentration. In a few lines:
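Quantitative high-throughput format using a Gli1-driven firefly luciferase reporter line derived from NIH/3T3 cells. After a 24 hr compound treatment at 37 C and 5% CO2, luminescence reported Gli1 response element activity.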
Background: In qHTS, concentration-response curves come from the screen itself.
As for `CO[C@H]1C=CO[C@@]2(C)Oc3c(C)c(O)c4c(O)c(cc(O)c4c3C2=O)NC(=O)/C(C)=C\C=C/[C@H](C)[C@H](O)[C@@H](C)[C@@H](O)[C@@H](C)[C@H](OC(C)=O)[C@@H]1C`, the “activity change” value was -5.34%.

With `CCO[Si](CCCSSSSCCC[Si](OCC)(OCC)OCC)(OCC)OCC`, the “activity change” value is 1.33%.

In the case of `CCCCN(CCCC)CCC(O)c1cc2c(Cl)cc(Cl)cc2c2cc(C(F)(F)F)ccc12` (configuration not stated), the “activity change” value is 0.63% [at 42.5 µM, hits give high values].

Regarding `O=C1NCCN1CCN1CCC(c2cn(-c3ccc(F)cc3)c3ccc(Cl)cc23)CC1`, the “activity change” value was -6.69% [at 42.5 µM, hits give high values].

Take `SCCCCCCCCS`: the “activity change” value is 0.0792%.

As for `CN(C)c1ccc(N=Nc2ccccc2C(=O)O)cc1`, the “activity change” value was -12.7%.

`CCCCCCCCCC(=O)N(C)C`: the “activity change” value was 9.54%.

On to `CCN(CC)CCOc1ccc(C(O)(Cc2ccc(Cl)cc2)c2ccc(C)cc2)cc1` (configuration not stated), for which the “activity change” value is -6.82% [at 42.5 µM, hits give high values].

With `C[n+]1c2cc(N)ccc2cc2ccc(N)cc21` (tested in a mixture with another compound), the “activity change” value is -5.51% [at 42.5 µM, hits give high values].

On to `C=CC(=O)OCCOCC(CC)(COCCOC(=O)C=C)COCCOC(=O)C=C`, for which the Potency was 16 µM (active).

Turning to `N#CSCSc1nc2ccccc2s1`, the “activity change” value is -12.5%.

With `O=C(Nc1ccc(Cl)c(Cl)c1)c1cc(Cl)cc(Cl)c1O`, the “activity change” value is -6.93%.

Take `Nc1ccc2cc3ccc(N)cc3nc2c1`: the Potency result is “inactive”.

Consider `CCC(C)c1cc([N+](=O)[O-])cc([N+](=O)[O-])c1OC(=O)OC(C)C` (configuration not stated), for which the “activity change” value was -11%.

Consider `CC(C)(c1cc(Br)c(OCCO)c(Br)c1)c1cc(Br)c(OCCO)c(Br)c1`, for which the “activity change” value was -8.57%.

For the compound `O[C@@H](c1cc(C(F)(F)F)nc2c(C(F)(F)F)cccc12)[C@H]1CCCCN1`, the “activity change” value is -7.3% [at 42.5 µM, hits give high values].

As to `CCC(C)(C)c1cc(O)c(C(C)(C)CC)cc1O`, the “activity change” value is -4.87%.

For the compound `CN1CCN(C2Cc3ccccc3Sc3ccc(Cl)cc32)CC1` (configuration not stated), the “activity change” value was -2.14% [at 42.5 µM, hits give high values].

Take `Cc1ccc(-n2[nH]c(C)c(N=Nc3cccc(-c4cccc(C(=O)O)c4)c3O)c2=O)cc1C`: the “activity change” value is 4.94% [at 42.5 µM, hits give high values].

Consider `CCCCOc1ccc(C(=O)CCN2CCCCC2)cc1`, for which the “activity change” value is -0.877% [at 42.5 µM, hits give high values].

For `CCC1(c2cnc[nH]2)Cc2ccccc2C1`, the “activity change” value is -1.16% [at 42.5 µM, hits give high values].

Turning to `CCN(CC)CCNc1ccc(CO)c2sc3ccccc3c(=O)c12`, the “activity change” value is 0.14% [at 42.5 µM, hits give high values].

Consider `COc1ccccc1OCCNCC(O)COc1cccc2[nH]c3ccccc3c12` (configuration not stated), for which the “activity change” value is -6.16% [at 42.5 µM, hits give high values].

Consider `CN(C)CCCN1c2ccccc2Sc2ccc(C(F)(F)F)cc21`, for which the “activity change” value is -0.227% [at 42.5 µM, hits give high values].

Turning to `COC(=O)C1=C(C)NC(C)=C(C(=O)OCCCN2CCC(c3ccccc3)(c3ccccc3)CC2)C1c1cccc([N+](=O)[O-])c1` (configuration not stated), the “activity change” value is -5.28% [at 42.5 µM, hits give high values].

As to `Oc1ccc(-c2ccc(O)cc2)cc1`, the “activity change” value was -5.65%.

Consider `Cc1c(C)n(Cc2ccccc2)c2ccc(C(=O)OCCN(C)C)cc12`, for which the “activity change” value was -4.09% [at 42.5 µM, hits give high values].

For `Cc1cccc(C)c1NC(=O)CN1CCN(CCCC(c2ccc(F)cc2)c2ccc(F)cc2)CC1`, the “activity change” value was -7.61% [at 42.5 µM, hits give high values].

Regarding `Cc1cc(Nc2ccc(O)cc2)ccc1N`, the “activity change” value is -13.5%.

Regarding `Nc1cc(Cl)c([N+](=O)[O-])cc1O`, the “activity change” value was -6.92%.

With `CCCCCCCCCCOCC(O)CN` (configuration not stated), the “activity change” value is -6.49% [at 42.5 µM, hits give high values].

As for `COc1cc(C=C2CCC/C(=C\c3ccc(O)c(OC)c3)C2=O)ccc1O`, the Potency is 26.6 µM (active).

For the compound `C[C@@]12C(=O)OC(=O)[C@]1(C)C1CCC2O1`, the “activity change” value was -5.55% [at 42.5 µM, hits give high values].

With `Cc1cc2c(C(C)C)c(O)c(O)c(C=O)c2c(O)c1-c1c(C)cc2c(C(C)C)c(O)c(O)c(C=O)c2c1O`, the “activity change” value is -0.92% [at 42.5 µM, hits give high values].

For `CC1CCCCN1CCCOC(=O)c1ccc(OC2CCCCC2)cc1` (configuration not stated), the “activity change” value was 0.137% [at 42.5 µM, hits give high values].

The next experiment is described as follows: qHTS assay to identify small molecule antagonists of the sonic hedgehog signaling (Shh) pathway (AID 1259369). Also: nearly all actives have a fitted effect of over 45% in size. Particulars: NIH/3T3 Gli1-Luc reporter, Shh antagonist, luminescence 24 h; series mostly up to 92.4 µM; activity change, negative = inhibition: at the top concentration. In outline:
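Stable Gli1-Luc reporter NIH/3T3 clone; quantitative HTS in stimulated mode with conditioned medium. Luminescence measured after 24hr compound treatment at 37 C.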
`CO[C@H]1C=CO[C@@]2(C)Oc3c(C)c(O)c4c(O)c(cc(O)c4c3C2=O)NC(=O)/C(C)=C\C=C/[C@H](C)[C@H](O)[C@@H](C)[C@@H](O)[C@@H](C)[C@H](OC(C)=O)[C@@H]1C`: the Potency was 13.8 µM (active).

Take `CCO[Si](CCCSSSSCCC[Si](OCC)(OCC)OCC)(OCC)OCC`: the “activity change, negative = inhibition” value was -33%.

As to `O=C1NCCN1CCN1CCC(c2cn(-c3ccc(F)cc3)c3ccc(Cl)cc23)CC1`, the Potency was 13.3 µM (active).

Consider `SCCCCCCCCS`, for which the “activity change, negative = inhibition” value was 18.6%.

For `CN(C)c1ccc(N=Nc2ccccc2C(=O)O)cc1`, the Potency was 2.17 µM (active).

Regarding `CCN(CC)CCOc1ccc(C(O)(Cc2ccc(Cl)cc2)c2ccc(C)cc2)cc1` (configuration not stated), the Potency is 5.96 µM (active).

Turning to `C=CC(=O)OCCOCC(CC)(COCCOC(=O)C=C)COCCOC(=O)C=C`, the Potency is 5.67 µM (active).

`N#CSCSc1nc2ccccc2s1`: the Potency is 1.93 µM (active).

Take `O=C(Nc1ccc(Cl)c(Cl)c1)c1cc(Cl)cc(Cl)c1O`: the Potency is 3.86 µM (active).

In the case of `Nc1ccc2cc3ccc(N)cc3nc2c1`, the Potency result was “inactive”.

For the compound `CCC(C)c1cc([N+](=O)[O-])cc([N+](=O)[O-])c1OC(=O)OC(C)C` (configuration not stated), the Potency is 21.7 µM (active).

`CC(C)(c1cc(Br)c(OCCO)c(Br)c1)c1cc(Br)c(OCCO)c(Br)c1`: the Potency was 1.89 µM (active).

As for `O[C@@H](c1cc(C(F)(F)F)nc2c(C(F)(F)F)cccc12)[C@H]1CCCCN1`, the Potency is 23.7 µM (active).

In the case of `CCC(C)(C)c1cc(O)c(C(C)(C)CC)cc1O`, the Potency was 6.86 µM (active).

As to `CN1CCN(C2Cc3ccccc3Sc3ccc(Cl)cc32)CC1` (configuration not stated), the Potency was 6.68 µM (active).

In the case of `Cc1ccc(-n2[nH]c(C)c(N=Nc3cccc(-c4cccc(C(=O)O)c4)c3O)c2=O)cc1C`, the “activity change, negative = inhibition” value is -18.8% [at 42.5 µM].

As to `CCCCOc1ccc(C(=O)CCN2CCCCC2)cc1`, the “activity change, negative = inhibition” value was -32.8% [at 42.5 µM].

Take `CC(=O)OC(OC(C)=O)c1ccc([N+](=O)[O-])o1`: the Potency was 8.78 µM (active).

In the case of `CCC1(c2cnc[nH]2)Cc2ccccc2C1`, the “activity change, negative = inhibition” value was -17.7% [at 42.5 µM].

For `CCN(CC)CCNc1ccc(CO)c2sc3ccccc3c(=O)c12`, the Potency is 13.3 µM (active).

`COc1ccccc1OCCNCC(O)COc1cccc2[nH]c3ccccc3c12` (configuration not stated): the Potency is 21.1 µM (active).

On to `CN(C)CCCN1c2ccccc2Sc2ccc(C(F)(F)F)cc21`, for which the Potency is 29.8 µM (active).

Consider `COC(=O)C1=C(C)NC(C)=C(C(=O)OCCCN2CCC(c3ccccc3)(c3ccccc3)CC2)C1c1cccc([N+](=O)[O-])c1` (configuration not stated), for which the Potency is 33.5 µM (active).

`Oc1ccc(-c2ccc(O)cc2)cc1`: the Potency was 6.15 µM (active).

`Cc1c(C)n(Cc2ccccc2)c2ccc(C(=O)OCCN(C)C)cc12`: the Potency was 6.68 µM (active).

Take `CCCCCCCCCCOCC(O)CN` (configuration not stated): the Potency is 11.9 µM (active).

On to `C[C@@]12C(=O)OC(=O)[C@]1(C)C1CCC2O1`, for which the Potency is 1.68 µM (active).
